Source: PubChem BioAssay (NCI)
Several values for one entry are separate records, joined by “and”; a condition that tells them apart may be missing. Identical values can stand only once. The panel holds about 83,000 compounds, 20% with a hit somewhere; the sample as a whole holds those more often.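 48-hour exposure, single concentration, 96-well plates; percent growth endpoint where 0 means no net growth. Active: below 10.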 More than one record can exist for a structure, and the calls need not agree. Activity calls are given as the source filed them.

Assays:
Assay in all cases: NCI-60 one-dose screen, 48 h (100 = growth as untreated, 0 = no growth, -100 = all killed)
NCI-H23 lung = conditions: 10 µM
NCI-H226 lung = conditions: 10 µM
NCI-H322M lung = conditions: 10 µM
HOP-62 NSCLC = conditions: 10 µM
NCI-H460 lung = conditions: 10 µM
HOP-92 NSCLC = conditions: 10 µM
NCI-H522 lung = conditions: 10 µM unless noted
A549/ATCC NSCLC = conditions: 10 µM
786-0 renal = conditions: 10 µM
COLO 205 colon = conditions: 10 µM
DU-145 prostate = conditions: 10 µM unless noted
K-562 leukemia = conditions: 10 µM
MALME-3M melanoma = conditions: 10 µM
MDA-MB-231 breast = conditions: 10 µM
RXF 393 renal = conditions: 10 µM unless noted
SF-268 CNS = conditions: 10 µM
SF-295 CNS = conditions: 10 µM
SF-539 CNS = conditions: 10 µM
UACC-257 melanoma = conditions: 10 µM
M14 melanoma = conditions: 10 µM

Row | Structure (SMILES) | growth (NCI-H23 lung) | growth (NCI-H226 lung) | growth (NCI-H322M lung) | growth (HOP-62 NSCLC) | growth (NCI-H460 lung) | growth (HOP-92 NSCLC) | growth (NCI-H522 lung) | growth (A549/ATCC NSCLC) | growth (786-0 renal) | growth (COLO 205 colon) | growth (DU-145 prostate) | growth (K-562 leukemia) | growth (MALME-3M melanoma) | growth (MDA-MB-231 breast) | growth (RXF 393 renal) | growth (SF-268 CNS) | growth (SF-295 CNS) | growth (SF-539 CNS) | growth (UACC-257 melanoma) | growth (M14 melanoma)
1 | CCN(CC)c1ccc(NC(C(=O)c2ccccc2)c2ccccc2)cc1 (stereo not given) | 44.4% (inactive) | 60.1% (inactive) | 82.9% (inactive) | 123% (inactive) | 80.4% (inactive) | 73.7% (inactive) | 21.8% (inactive) | 92.5% (inactive) | -57.1% (active) | 20.5% (inactive) | 24.4% (inactive) | 10.4% (inactive) | 28.7% (inactive) | -34.1% (active) | 4.61% (active) | -22.8% (active) | 61.2% (inactive) | -50.1% (active) | 68.3% (inactive) | 22.8% (inactive)
2 | Cc1cc(NS(=O)(=O)c2ccc(N=Nc3cc(N=Nc4ccc(S(=O)(=O)Nc5cc(C)nc(C)n5)cc4)c4c(NC(=O)C(Cl)Cl)cccc4c3OC(=O)C(Cl)Cl)cc2)nc(C)n1 (tested in a mixture with another compound) | 107% (inactive) | 94.6% (inactive) and 96.1% (inactive) | 94.9% (inactive) and 87.3% (inactive) | 102% (inactive) and 103% (inactive) | 109% (inactive) and 103% (inactive) | 99% (inactive) and 120% (inactive) | 86.1% (inactive) and 3.96% (active) | 98.9% (inactive) and 95.2% (inactive) | 111% (inactive) and 115% (inactive) | 109% (inactive) and 113% (inactive) | 118% (inactive) and 110% (inactive) | 108% (inactive) and 117% (inactive) | 101% (inactive) and 94% (inactive) | 81.8% (inactive) and 68.1% (inactive) | 110% (inactive) and 93% (inactive) | 108% (inactive) and 115% (inactive) | 86.2% (inactive) | 99.3% (inactive) and 108% (inactive) | 101% (inactive) and 92.8% (inactive) | 113% (inactive) and 111% (inactive)
3 | CC(=O)Nc1cc(C)ccc1C | 95.1% (inactive) | 98.7% (inactive) | 96% (inactive) | 107% (inactive) | 106% (inactive) | 106% (inactive) | 96.1% (inactive) | 100% (inactive) | 106% (inactive) | 102% (inactive) | 112% (inactive) | 102% (inactive) | 92.9% (inactive) | 112% (inactive) | 105% (inactive) | 101% (inactive) | 101% (inactive) | 96.8% (inactive) | 101% (inactive) | 101% (inactive)
